Drawing on PubChem BioAssay (NCI), this text covers growth inhibition for 19 compounds.

Each structure is given as a SMILES string. The panel holds about 79,000 compounds, 15% with a hit somewhere; the sample as a whole holds those more often. The source made the active and inactive calls. No stated cut-off is given here; in the data, active means growth inhibition above about 70%; inactive means the rest.

The assay can be described thus: NCI Yeast Anticancer Drug Screen. Data for the bub3 strain (AID 167). The settings on record: S. cerevisiae bub3 mutant strain, at 5.0 µM (retest, dose inferred, filed as 0.5), hits give high values. Summed up:
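Screening used yeast with an engineered genetic alteration affecting cell cycle control. Compound-exposed cultures were compared with vehicle cultures, and reduced growth was taken as inhibition.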
With `CCCCN(CCC(=O)O)c1ccc(/C=C\c2ccnc3ccccc23)cc1`, the growth inhibition is -2% (inactive). Turning to `CC1CC(N)=NC1C(=O)NCCC#N` (centres undefined), the growth inhibition is 25% (inactive). For `O=C(CC1(O)CCCCC1)OC1CCCC1` the value was 5% (inactive); for `CN(C)c1nc(-c2ccccc2)cc(-c2ccc(O)cc2)n1`, -2% (inactive); for `Oc1cc(C(c2ccccc2)c2ccccc2)c2ccccc2c1O`, 10% (inactive). Regarding `C(=P(c1ccccc1)(c1ccccc1)c1ccccc1)[P+](c1ccccc1)(c1ccccc1)c1ccccc1`, the growth inhibition was 98% (active).

`COC(=O)c1ccc(CCc2cc(O)ccc2O)cc1`: the growth inhibition is 52% (inactive). For `CCCCCCCCCCN` the value was 7% (inactive). For `CC[N-]c1nncs1.CC[N-]c1nncs1.CC[N-]c1nncs1.CC[N-]c1nncs1.[Cl][Rh][Cl]`, the growth inhibition was -4% (inactive). Consider `CC(C)C1=CC23CCC4C(C)(C(=O)O)CCCC4(C)C2CC1CC3C#N` (centres undefined), for which the growth inhibition was -1% (inactive). To `COc1ccc(/C(Cl)=C(\C=O)c2ccc(Cl)cc2)cc1` belongs 18% (inactive); to `CCOC(=O)Cc1csc(/N=C\c2c(O)c3ccccc3oc2=O)n1`, 20% (inactive); to `Cc1cccc(/C=N/NC(=S)Nc2ccccc2)n1`, -42% (inactive). For `Nc1nn2c(C(Br)Br)cc(C(Br)Br)nc2c1[N+](=O)[O-]` the value was 100% (active); for `c1ccc2nc3ccccc3nc2c1`, -1% (inactive); for `O=c1ccc2nc3ccccc3ccc-2c1`, -63% (inactive).

As for `C=CCOCC(C)OC(=O)C(C)C` (centres undefined), the growth inhibition is -71% (inactive). For `CCCCCCOC(=O)CCC(=O)OCCCCCC`, the growth inhibition was 16% (inactive).

As for `CC(=O)C(C(C)=O)C1C=CC=CC=C1`, the growth inhibition is -73% (inactive).
